Shown are actives, neighbours in structure and some others; about 5% of the full set was active somewhere.
USP8 inh – inhibitors of human USP8 deubiquitinase. P40818. purified USP8, Ub-rhodamine cleavage fluorescence, 30 min. inhibition, % at 20 µM. 4.2% of 47,000 active
UCHL1 inh – inhibitors of human UCHL1 deubiquitinase. P09936. purified UCHL1, Ub-rhodamine cleavage fluorescence. inhibition, % at 20 µM. 0.2% of 47,000 active. AID 1645859
Target sequence (P09936 whole entry, looked up): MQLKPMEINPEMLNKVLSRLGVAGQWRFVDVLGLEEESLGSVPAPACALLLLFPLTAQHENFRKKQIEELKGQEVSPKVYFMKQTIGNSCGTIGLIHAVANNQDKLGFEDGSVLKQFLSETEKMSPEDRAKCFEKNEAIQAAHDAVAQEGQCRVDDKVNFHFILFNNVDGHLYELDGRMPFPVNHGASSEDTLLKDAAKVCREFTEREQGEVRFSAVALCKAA
USP10 block – blocks human USP10 ubiquitin-rhodamine cleavage; AID 1645856; Q14694; purified USP10, Ub-rhodamine fluorescence, 60 min; 1.1% of 47,000 active; inhibition, % at 20 µM
USP7 inh – inhibitors of human USP7 deubiquitinase; purified USP7, Ub-rhodamine cleavage fluorescence; inhibition, % at 20 µM; 0.3% of 47,000 active; AID 1645854
Starred values were filed as active, the others as inactive. No stated cut-off is given here; in the data, active means inhibition above about 30%; inactive means the rest.

For COc1ccc(-c2cc3nc([C@@H](C)NC(=O)c4ccc5c(c4)OCO5)nn3cn2)cc1 the results were USP8 inh 32*, UCHL1 inh 0, USP10 block 1 and USP7 inh -34.
CCOC(=O)C1=C(CN2CCN(c3ccc(F)cc3)CC2)NC(=O)NC1c1ccc(OC)cc1 (stereo unspecified) was read as USP8 inh -4, UCHL1 inh 1, USP10 block 0 and USP7 inh -7.
`Cc1cccc(NC(=O)CCn2c(N3CCCC3)nc3ccsc3c2=O)c1` gave USP8 inh -252, UCHL1 inh -5, USP10 block 1 and USP7 inh -2.
CCN1CCc2nc(NC(=O)COc3ccc4ccccc4c3)sc2C1 was read as USP8 inh -31, UCHL1 inh -7, USP10 block -17 and USP7 inh -6.
`Cc1ccc2nc(N3CCc4ccccc4C3)c3nncn3c2c1` gave USP8 inh 45*, UCHL1 inh -2, USP10 block -7 and USP7 inh 3.
`CC(C)c1ccc(/C=C/C(=O)N2CCc3ccccc3C2)cc1` gave USP8 inh 69*, UCHL1 inh 4, USP10 block 11 and USP7 inh 5.
For CC(=O)N1CCN(C(=O)c2cccc(Cl)c2)CC2(CC(=O)N(C)C2)C1 (stereo unspecified) the results were USP8 inh -233, UCHL1 inh -1, USP10 block 3 and USP7 inh 0.
Screening O=C(CN1CCN2CCCC2C1)NCc1ccccc1 (stereo unspecified) returned USP8 inh 7, UCHL1 inh 1, USP10 block 8 and USP7 inh -35.
O=C(NCc1ccco1)c1ccc(Cn2c(=O)c3sccc3n(Cc3cc(=O)n4ccccc4n3)c2=O)cc1 was read as USP8 inh 68*, UCHL1 inh 9, USP10 block 13 and USP7 inh 4.
Screening CC(NC(=O)c1c(O)c2cnn(Cc3ccccc3)c2[nH]c1=O)c1ccccc1 (stereo unspecified) returned USP8 inh 86*, UCHL1 inh 3, USP10 block 14 and USP7 inh 4.
`COc1ccc(Cl)cc1NC(=O)Cn1c(=O)n(CCCCC(=O)NCCc2ccccc2)c(=O)c2ccccc21` gave USP8 inh 42*, UCHL1 inh 0, USP10 block 43* and USP7 inh 2.
`O=C(Nc1cc(S(=O)(=O)N2CCCC2)ccc1OCC(F)(F)F)c1cccc(Cl)c1` gave USP8 inh 1, UCHL1 inh -3, USP10 block 0 and USP7 inh -1.
`COc1ccc(-c2cc3nc([C@H](C)NC(=O)Cc4cc(F)ccc4F)nn3cn2)cc1` gave USP8 inh 14, UCHL1 inh 22, USP10 block 37* and USP7 inh 46*.
For C[C@@H]1CO[C@@H]2c3c(O)ccc(O)c3[C@H]3OC(=O)[C@@H]4CC[C@H]5C1CC[C@@]25[C@@H]34 the results were USP8 inh 1, UCHL1 inh 0, USP10 block 13 and USP7 inh 2.
`COc1cccc(C(=O)N2CCCC(c3[nH]nc4nccnc34)C2)c1` (stereo unspecified) gave USP8 inh 10, UCHL1 inh 2, USP10 block 0 and USP7 inh 1.
For COc1cccc(-c2cc3n(C)c(C)c(CCC(=O)NCc4ccco4)c(=O)n3n2)c1 the results were USP8 inh 53*, UCHL1 inh -1, USP10 block -7 and USP7 inh -43.
For C=C1O[C@](CO)(n2cnc3c(N)ncnc32)[C@@H](O)[C@H]1O the results were USP8 inh -1, UCHL1 inh -3, USP10 block -5 and USP7 inh -4.
Screening COc1ccc(NC(=O)Cn2c(=O)n(Cc3ccco3)c(=O)c3ccc(C(=O)NC4CCCC4)cc32)cc1 returned USP8 inh 60*, UCHL1 inh 1, USP10 block 49* and USP7 inh 13.
`CCOc1ccc(NC(=O)COc2ccccc2OC)c2cccnc12` gave USP8 inh 33*, UCHL1 inh -1, USP10 block 2 and USP7 inh 0.
O=C(COc1ccccc1-c1nnc(-c2ccccc2)o1)NCc1ccco1 was read as USP8 inh 84*, UCHL1 inh 19, USP10 block 25 and USP7 inh 16.
CCOC(=O)c1noc2ncnc(Nc3ccc(N4CCC(C)CC4)cc3)c12 was read as USP8 inh 50*, UCHL1 inh -4, USP10 block 1 and USP7 inh -5.
Screening CN1CC[C@@H]2[C@H]1C(=O)NC[C@H](CCC(=O)N1CCN(c3ccccn3)CC1)N2C returned USP8 inh 72*, UCHL1 inh 12, USP10 block -2 and USP7 inh -22.
`CCOC(=O)c1cnc(Nc2ccccc2OC)c2ccccc12` gave USP8 inh -11, UCHL1 inh -4, USP10 block -2 and USP7 inh -6.

High-throughput results from PubChem BioAssay.
